Only some compounds are listed: those with a hit (about 8.2% of all), similar ones and a draw of the others.
SW480 rereplic: inducers of DNA re-replication in SW480 colon cancer cells | SW480 DNA re-replication, Hoechst DNA content imaging, 48 h | Potency, µM (series often up to 46.1 µM), for inactives: at the highest dose re-replication activation, actives largely listed as activators | 340,000 compounds, 1.8% hits; further: % of control where 0% means no effect; nearly all actives have a fitted effect of over 55% in size
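Treated cells incubate 48 hr (37 C, 5% CO2), are stained 40 min with Hoechst, and nuclear fluorescence is enumerated; a rise in nuclei with high DNA signal marks re-replication.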
KB-V1 MDR tox: KB-V1 MDR subline cytotoxicity; Potency, µM (titrated, usually from 46.1 µM), hits mostly cytotoxic; AID 1347076; 400,000 compounds, 3.4% hits; KB-V1 MDR cells viability, CellTiter-Glo, 72 h; further: on the % scale 0 is the no-effect control and ±100 the full control effect; nearly all actives have a fitted effect of over 60% in size
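Drug-selected KB-V1 cells, grown in DMEM lacking phenol red with 10% FBS, receive compound titrations; after three days at 37 degrees C, surviving cell ATP is quantified by CellTiter-Glo luminescence and responses normalized and curve-fitted.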
KB-3-1 cytotox: KB-3-1 parental cell cytotoxicity | KB-3-1 viability, CellTiter-Glo ATP luminescence, 72 h | Potency, µM (titrated, usually from 46.1 µM), hits mostly cytotoxic | 400,000 compounds, 1.4% hits | AID 1347075; further: on the % scale 0 is the no-effect control and ±100 the full control effect; nearly all actives have a fitted effect of over 60% in size
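Parental KB-3-1 viability, qHTS format: 72 h compound exposure, 37 °C; CellTiter-Glo; media-only wells and DMSO plates as controls; concentration-effect fits on corrected data.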
MCF10A rerep: inducers of DNA re-replication in MCF 10A breast cells. MCF 10A DNA re-replication, Hoechst nuclear intensity, 48 h. Potency, µM (highest dose often 46.1 µM), without a hit: at the top dose activity, positive = re-replication, actives largely listed as activators. 350,000 compounds, 2.9% hits. AID 624296; further: % of control where 0% means no effect; nearly all actives have a fitted effect of over 50% in size
ELG1 repair inh: ELG1-dependent DNA repair inhibition; HEK293T ELG1-luciferase reporter, luminescence, 16 h; DNA damage induced by 5-fluorouridine; Potency, µM (top dose mostly 46.1 µM), inactives show at the highest dose activity change, negative = inhibition, usual class: inhibitors; 330,000 compounds, 2.3% hits; AID 504467; further: on the % scale 0 is the no-effect control and ±100 the full control effect; nearly all actives have a fitted effect of over 55% in size
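Step one: seed 2,000 cells per well. Step two: pin-transfer compound or DMSO alongside 5-fluorouridine. Step three: incubate 16 hr, 37 °C, 5% CO2. Step four: add ONE-Glo, wait 30 min, read luminescence.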
An asterisk follows results filed as active; i = inactive; ? = inconclusive; · = not tested or not shown; ! = a repeat was not active; [ ] = remark or other dose. The call rests on the fitted dose curve; in most records, active means well fitted curve in the direction sought with a large enough effect; inconclusive means small, poorly fitted or top-dose-only effect, or another doubt; inactive means no such curve, though single readings can be large; an effect the other way counts as inactive or inconclusive. Potency means the concentration at half of the fitted maximal effect.

SMILES	SW480 rereplic	KB-V1 MDR tox	KB-3-1 cytotox	MCF10A rerep	ELG1 repair inh
O=c1c2ccccc2nc(SCc2cccc(F)c2)n1Cc1ccco1	-1%	7.3µM*	?	?	-11%
CCN(CC)S(=O)(=O)c1ccc(C(=O)Nc2cc(C)on2)cc1	-26%	i	i	?	2%
CN1c2cc(O)c(N=NC(N)=O)cc2CC1S(=O)(=O)O (stereo not drawn)	-10%	·	·	1%	·
COc1ccc(Cl)cc1S(=O)(=O)NC(C)C(=O)NCc1ccc2c(c1)OCO2 (stereo not drawn)	0%	i	i	-2%	3%
CCc1ccc(NC(=O)N(C2CCCCC2)C(C)c2cccnc2)cc1 (stereo not drawn)	-7%	21µM*	i	-2%	?
CCc1ccc(C(=O)CN2C(=O)NC(C)(c3ccc(C)cc3)C2=O)cc1 (stereo not drawn)	-65%	i	i	-3%	2%
Cc1ccc(C)c(-n2ccnc2SCC(=O)c2c(N)n(C3CC3)c(=O)[nH]c2=O)c1	18µM*	i	i	10%	?
CCC(=O)Nc1ccc(-c2ccc(NC(=O)CC)c(OC)c2)cc1OC	?	i	i	-2%	?
O=C(NCCn1cc(SCc2ccccc2)c2ccccc21)c1c(F)cccc1F	-3%	i	i	0%	?
COc1ccc(-c2c(C#Cc3ccsc3)c3ccccc3n2C)cc1	?	i	?	?	?
CC1CCc2nc(/C(C#N)=C/c3cccnc3)sc2C1 (stereo not drawn)	?	?	i	21µM*	?
COCCN(CC1CCCN(C2Cc3ccccc3C2)C1)C(=O)c1ccc(C(C)=O)cc1 (stereo not drawn)	0.32µM*	i	i	?	21%
O=C(Nc1ccc(Cl)cc1C(=O)NCC1CCCO1)c1ccco1 (stereo not drawn)	-3%	8.2µM*	?	?	·
N/C(=N\c1nc(CSc2nc3ccccc3s2)cc(=O)[nH]1)Nc1ccc(F)cc1	13%	i	12µM*	?	?
O=C(c1ccc2nc(-c3ccco3)c(-c3ccco3)nc2c1)N1CCN(c2ncccn2)CC1	9%	?	i	13µM*	?
CCOC(=O)Cc1csc(NC(=O)Nc2ccc(F)cc2)n1	-3%	i	i	-1%	7.3µM*
O=C(CCc1ccccc1)NC(=S)Nc1cc(C(F)(F)F)ccc1N1CCOCC1	?	?	?	26%	-15%
O=C(C[n+]1cccc(CNC(=O)c2ccc(OC(F)F)cc2)c1)c1ccccc1	11%	i	i	-3%	-6%
CCN1/C(=C/C=C/c2sc3ccccc3[n+]2CC)Sc2ccccc21	-8%	?	16µM*	-6%	?
Cc1ccc(-n2nc3c(N4CCC(C(=O)NC(C)c5ccccc5)CC4)nnc(C)c3c2C)cc1 (stereo not drawn)	·	i	i	·	·
CC(=O)N1CCN(c2ccc(Nc3ncnc4c3oc3ccccc34)cc2)CC1	-5%[9.22 µM]	21µM*	?	?	?
CSc1ccc(OC2(C)CCN(Cc3ccc(OC(C)C)cc3)C2)cc1 (stereo not drawn)	·	i	i	·	·
Cc1c(N=C2C=CC(=O)c3ccccc32)c(=O)n(-c2ccccc2)n1C	?	i	i	?	21µM*
Cc1cc(C)cc(NC(=O)C(=O)NCC(c2cccnc2)N2CCN(c3ccccc3)CC2)c1 (stereo not drawn)	·	i	i	·	·
COc1ccc(NC(=O)c2c(NCc3cccs3)sc3c2CCCCC3)c(OC)c1	·	i	i	·	·
SMILES	SW480 rereplic	KB-V1 MDR tox	KB-3-1 cytotox	MCF10A rerep	ELG1 repair inh
CCOC(=O)c1c(-c2ccccc2)oc2ccc(O)c(CN3CCN(C)CC3)c12	15%	21µM*	?	23µM*	-1%
COc1ccc(C(=O)/C=C2/C(=O)Nc3ccccc32)cc1	?	i	?	9.2µM*	?
CC(=O)Nc1cc(-c2ccc(C(=O)N3CCOCC3)cc2)cn2c(-c3cccc(C(C)=O)c3)cnc12	·	i	i	·	·
CC(=O)c1sc(-c2ccccc2)cc1N	-5%	?	i	2%	7%
COc1ccc(NS(=O)(=O)c2ccc3[nH]c4c(c3c2)CCCCC4)cc1	·	i	i	·	·
N#Cc1ccccc1CSc1nnc2ccc3ccccc3n12	·	i	i	·	·
CCN(CC)C(=O)CNC(=O)c1nn(-c2ccc(OC)c(Cl)c2)c(=O)c2ccccc12	-4%	i	i	0%	-14%
Cc1cccc(/N=C/c2sc3ccccc3c2O)n1	-3%	i	i	-4%	?
Cc1ccc(OCc2cc(C(=O)N(C)Cc3nccn3C)no2)cc1C	?	i	i	2%	5%
CC(=NNC(=O)c1ccncc1)c1cc(Cl)ccc1Cl	-1%	i	i	7%	·
CCOC(=O)C1=C(C)N(c2ccccc2)C(=O)NC1c1cccc([N+](=O)[O-])c1 (stereo not drawn)	-7%	21µM*	i	?	12%
CSc1ccc(Cn2c(C)c(C(=O)NCc3cccc(Cl)c3)sc2=O)cc1	·	9.2µM*	i	·	·
CCCCN1C(=O)C(CC(=O)NCc2ccco2)CC(C(=O)N(CC)CC)=C1C (stereo not drawn)	·	i	i	·	·
O=C(OCC(=O)N1CCN(C(=O)c2ccco2)CC1)c1cc(-c2ccc(Cl)c(Cl)c2Cl)nc2ccccc12	?	21µM*	?	?	?
CC(C)(C)OC(=O)N[C@@H](Cc1ccccc1)c1nnc(SCC(=O)O)o1	-3%	i	i	18%	1%
Cn1c(-c2ccc(Cl)cc2)ccc(C#N)c1=O	1%	5.8µM*	?	-178%[0.0737 µM]	21%
CCCC[n+]1c(/C=C/c2c(OC)cc(OC)cc2OC)ccc2ccccc21	·	i	i	·	·
Cc1ccc(NC(=O)[C@H](Cc2c[nH]c3ccccc23)NC(=O)[C@@H]2Cc3ccccc3CN2)c(C)c1	7%	?	1.8µM*	?	56%
CC(C=NNC(=O)C(=O)NN=CC(C)=Cc1ccccc1)=Cc1ccccc1	?	i	i	19%	·
O=C(/C=C/c1ccc2ccccc2n1)N1CCN(c2ccccc2)CC1	-16%	?	i	-8%	-5%
Cc1cc(C2=NNC(=NC3CCCCC3)SC2)c(C)n1-c1c(C)n(C)n(-c2ccccc2)c1=O	11%	?	i	14%	?
O=C(NC(NC1CCS(=O)(=O)C1)C(Cl)(Cl)Cl)c1cccc(Cl)c1 (stereo not drawn)	1%	23µM*	i	0%	3%
COc1cc(OC)cc(C(=O)Nc2ccc3c(c2)OCCO3)c1	-1%	9.2µM*!	16µM*!	-1%	?
C[C@H](NC(=O)c1ccccc1)C(=O)Nc1nc(-c2ccccn2)cs1	0%	?	i	-3%	7.3µM*
Cc1ccc(OCC(O)CN2CCN(c3ccc(C)cc3)CC2)cc1 (stereo not drawn)	-21%	i	i	0.82µM*	-5%
C=CCOC(=O)Nc1nc(CCNC(=O)OCc2ccccc2)c(C(=O)O)s1	·	i	i	·	·
C[C@@H]1CN([C@H](C)CO)C(=O)c2cc(NC(=O)Cc3ccccc3)ccc2O[C@H]1CN(C)Cc1ccc(Oc2ccccc2)cc1	?	?	?	16µM*	-23%
CCOc1cc(NC(=S)Nc2ccc(Cl)cc2)c(OCC)cc1NC(C)=O	0%	?	i	11%	7.3µM*
